DT40 TDP1 CPT – DT40-hTDP1 cell growth loss with CPT; chicken DT40 Tdp1-/-;hTDP1 cells + 20 nM CPT, ATP luminescence, 48 h; Potency, µM (top dose mostly 46.2 µM), without a hit: at the highest dose activity change, negative = growth inhibition, actives largely listed as inhibitors; actives 12% (n = 420,000); AID 686979; further: potency means the concentration at half of the fitted maximal effect; nearly all actives have a fitted effect of over 55% in size
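Cell growth measured by CellTiter-Glo luminescence after a minimum 48 h, 37 C compound exposure with 20 nM CPT in Tdp1-knockout DT40 cells stably expressing hTDP1, seeded 400/well; qHTS titration format.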
Gal4-VP16 FLuc – counter-screen for ROR gamma inhibitors: Gal4-VP16 reporter; Drosophila S2 Gal4-VP16 UAS-luciferase, luminescence, 20 h; Potency, µM (titrated, usually from 53.6 µM), for inactives: at the highest dose activity, negative = inhibition, most hits filed as inhibitors; actives 3.5% (n = 310,000); AID 2546;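 further: Gal4-VP16 expression switched on by copper sulfate through the metallothionein promoter; potency means the concentration at half of the fitted maximal effect; nearly all actives have a fitted effect of over 50% in size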
DT40 TDP1 no CPT – qHTS for Inhibitors of human tyrosyl-DNA phosphodiesterase 1 (TDP1): qHTS in cells in absence of CPT. AID 686978, 2013. Potency, µM (doses to about 46.2 µM), for inactives: top-dose activity change, negative = growth inhibition, actives largely listed as inhibitors. DT40 Tdp1-/- hTDP1 cells, no CPT, ATP luminescence, 48 h. actives 15% (n = 420,000); further: potency means the concentration at half of the fitted maximal effect; nearly all actives have a fitted effect of over 55% in size
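Compound effects on proliferation are scored in DT40 Tdp1-/-;hTDP1 cells in the absence of CPT. ATP levels (CellTiter-Glo luminescence) are recorded after a ≥48 hr, 37 °C incubation.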
LDHA inh – LDHA (human) enzyme inhibition. actives 0.15% (n = 480,000). AID 1347041. P00338. purified LDHA, NADH/diaphorase-resazurin fluorescence; stronger effect = lower value. activity change, % (values are at about 110 or 230 µM); in the data active means activity change below about -30%; inconclusive means mostly about -25% to -30%;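 further: plate controls were DMSO wells for no effect and wells without enzyme for full effect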
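LDH5 2 nM; NADH 0.06 mM, pyruvate 0.2 mM; 200 mM Tris pH 7.4, EDTA, Tween-20; 5 min RT. Detection: diaphorase 0.133 mg/mL + resazurin 37 µM, fluorescence ex540/em590 at 0 and 20 min; normalized to enzyme-free and DMSO wells.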
RORgamma inh – inhibitors of mouse ROR gamma transcriptional activity; Drosophila S2 Gal4-RORgamma UAS-luciferase reporter, 20 h; Potency, µM (top dose mostly 53.6 µM), inactives show at the highest dose activity change, negative = inhibition, hits mostly inhibitors; actives 5.4% (n = 310,000); further: potency means the concentration at half of the fitted maximal effect; nearly all actives have a fitted effect of over 60% in size
Target sequence (P51450 whole entry, looked up, the tested form may be a part): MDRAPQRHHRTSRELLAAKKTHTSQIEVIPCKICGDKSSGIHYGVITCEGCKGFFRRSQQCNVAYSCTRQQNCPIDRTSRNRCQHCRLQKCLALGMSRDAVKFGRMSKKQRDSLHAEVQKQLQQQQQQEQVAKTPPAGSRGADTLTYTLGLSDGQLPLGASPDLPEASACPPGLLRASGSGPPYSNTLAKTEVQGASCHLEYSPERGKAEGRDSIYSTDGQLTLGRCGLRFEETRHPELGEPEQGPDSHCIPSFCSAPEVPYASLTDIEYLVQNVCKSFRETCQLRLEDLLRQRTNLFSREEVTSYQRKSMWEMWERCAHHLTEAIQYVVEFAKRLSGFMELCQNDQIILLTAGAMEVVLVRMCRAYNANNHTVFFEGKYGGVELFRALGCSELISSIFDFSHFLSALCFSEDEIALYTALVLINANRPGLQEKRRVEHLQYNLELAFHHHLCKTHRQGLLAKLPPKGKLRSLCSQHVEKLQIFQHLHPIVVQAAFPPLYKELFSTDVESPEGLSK
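Stable Schneider cell line, Gal4 DNA-binding domain fused to ROR gamma, UAS-luciferase. Cmpd 1 hr RT → CuSO4 700 uM final → 20 hr RT → luciferase reagent 10 min → luminescence.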
IL1B secr inh – inflammasome signaling inhibition, IL-1 beta readout; activity change, % at 57.5 µM; THP-1 LPS/ATP IL-1B secretion, AlphaLISA, 16 h; stronger effect = lower value; actives 4.7% (n = 360,000); in the data active means activity change below about -50%; inconclusive means mostly about -30% to -49%
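THP-1 cells pretreated 1 hr with compounds (up to 57.5 uM final), then stimulated with LPS (250 ng/mL final) plus ATP (1.25 mM final); secreted IL-1B measured by AlphaLISA after 16 hr, decreased signal indicating inhibition.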
The depositor's hits bear a star; ? = inconclusive; · = no result given. Only some compounds are listed: those with a hit (about 18% of all), similar ones and a draw of the others. Unless noted, the call rests on the fitted dose curve; in most records, active means well fitted curve in the direction sought with a large enough effect; inconclusive means small, poorly fitted or top-dose-only effect, or another doubt; inactive means no such curve, though single readings can be large; an effect the other way counts as inactive or inconclusive. Unless noted, on the % scale 0 is the no-effect control and ±100 the full control effect.

SMILES | DT40 TDP1 CPT | Gal4-VP16 FLuc | DT40 TDP1 no CPT | LDHA inh | RORgamma inh | IL1B secr inh
Cc1cccc(Nc2nc(N)c(C(=O)c3ccc(Cl)cc3)s2)c1C | · | · | · | 5 | · | ·
CCOC(=O)c1c(NC(=O)c2ccc(N3C(=O)C4C5C=CC(C5)C4C3=O)cc2)sc2c1CCCC2 (configuration not stated) | ? | -28% | 23µM* | 0 | 1% | -2
Cc1ccc(Sc2cc(C(=O)NCCN(C)C)c3ccccc3n2)cc1 | ? | 3% | ? | -1 | 7% | -29
Cc1nnc2ccc(N3CCCCC3)nn12 | 27% | 18% | -6% | 5 | -32% | 24
CN(C)CCNC(=O)C1CCCN(c2nc(Cl)nc3nc[nH]c23)C1 (configuration not stated) | · | · | · | 14 | · | ·
O=C(CCCSc1nc2ccccc2s1)Nc1ccc(F)c(F)c1F | · | · | · | 14 | · | ·
C#CCOn1c(-n2nc(C)cc2C)nc2ccccc2c1=O | -7% | ? | ? | -8 | 11µM* | 20
CCC(C)c1ccc(C(CC)NC(=O)C2CCCO2)cc1 (configuration not stated) | 23µM* | ? | ? | -9 | ? | 37
O=C(/C=C/c1ccc(O)c(O)c1)c1ccc(O)cc1O | · | 0% | · | · | -43% | ·
COc1ccc(NC(=O)CN(C)C(=O)/C=C/c2cn(-c3ccccc3)nc2-c2ccc(F)cc2)cc1 | ? | · | 23µM* | -2 | · | -21
OCCN1CCN(CC(O)COc2ccc(-c3ccccc3)cc2)CC1 (configuration not stated) | ? | -1% | ? | -4 | 5% | -5
C(=C\c1ccnc2ccccc12)/c1ccc2ccccc2n1 | 7.1µM* | · | 7.9µM* | · | · | ·
O=C(Nc1ccc(O)c(-c2nc3ccccc3s2)c1)c1cccs1 | -6% | 2% | -21% | -3 | 43% | 25
O=C(N/N=C/c1c(O)n(-c2ccc(Cl)cn2)c(=O)c2ccccc12)C1CC1 | ? | 7.9µM* | ? | 7 | 5.6µM* | 47
CN(Cc1nc2ccccc2n1C)S(=O)(=O)c1ccc(Cl)cc1 | ? | 9% | 26µM* | -1 | ? | -18
Cc1cccc(-n2c(SCC(=O)Nc3ccc(C)c(C)c3)nc3n[nH]c(C)c3c2=N)c1 | 10µM* | · | 7.3µM* | -9 | · | ·
N#CCCN1CCN(C(C(=O)O)c2c(-c3ccccc3)[nH]c3ccccc23)CC1 (configuration not stated) | · | · | · | 5 | · | ·
CN(C)c1ccc(CNC(=O)C2(C)Cc3c(-c4ccc(N(C)C)cc4)ccnc3O2)cc1 (configuration not stated) | ? | · | 18µM* | -4 | · | -19
O=C1/C(=C/c2cccc(F)c2)CSc2c(F)cccc21 | · | · | · | 0 | · | ·
CC1CN(C(=O)c2cccc(S(=O)(=O)N3CCN(c4ccc(F)cc4)CC3)c2)CC(C)O1 (configuration not stated) | 26µM* | -29% | ? | -2 | ? | 5
Cc1cc(C)c2sc(N(CCCN(C)C)C(=O)c3ccc(S(=O)(=O)N(C)Cc4ccccc4)cc3)nc2c1 | ? | · | ? | 2 | · | -110*
CC(=O)c1cccc(Nc2ccc3cc(S(=O)(=O)N4CCCC4)ccc3n2)c1 | ? | · | ? | 3 | · | ·
Cc1nc(SCc2coc(-c3cccc(F)c3)n2)n[nH]1 | · | · | · | -20 | · | ·
COc1ccccc1C(=O)Nn1c(C2CCC2)nc2ccccc2c1=O | 13µM* | -3% | ? | -5 | -2% | 9
CC(=O)c1cccc(-c2ccnc3c2CC(C(=O)NCc2ccccc2)O3)c1 (configuration not stated) | 0.73µM* | · | 0.65µM* | -6 | · | 50
SMILES | DT40 TDP1 CPT | Gal4-VP16 FLuc | DT40 TDP1 no CPT | LDHA inh | RORgamma inh | IL1B secr inh
Cc1[nH]c2ccccc2c1C(=O)C(C#N)C(=O)C1CC=CCC1 (configuration not stated) | · | · | · | -4 | · | ·
O=C(O)CNC(=O)c1ccc(NS(=O)(=O)c2cc(Cl)ccc2Cl)cc1 | · | · | · | 4 | · | ·
COC(=O)c1cc(OC(=O)CCS(=O)(=O)c2ccc(C)cc2)cc(C(=O)OC)c1 | · | · | · | 1 | · | ·
Cc1ccc(C(=O)Nc2cccc(C(=O)NC3CCCC3)c2)cc1 | ? | 19% | 16µM* | -5 | 26% | -10
O=C(NC(Cc1c[nH]c2ccccc12)C(=O)N/N=C/c1ccc(Cl)cc1)c1cccs1 (configuration not stated) | 12µM* | -11% | ? | -6 | -5% | -66*
Cn1c(=O)n(CCCOc2ccc(Br)cc2)c2ccccc21 | 0% | ? | ? | -5 | 10µM* | -8
COc1ccc(NC(=O)c2cccc(S(=O)(=O)N3CCOCC3)c2)cc1 | 5% | -5% | -24% | -7 | 24% | -18
O=C(OCn1ncc(Cl)c(Cl)c1=O)c1ccccc1Cl | 2.3µM* | 13µM* | 4.6µM* | -15 | -89% | -97*
O=C(CCc1ccccc1)NC(NC(=S)Nc1ccc(Br)cc1)C(Cl)(Cl)Cl (configuration not stated) | 23µM* | 4.5µM* | 23µM* | -20 | ? | -2
CC1(C)CC(NC(=O)c2ccc(Cl)c(S(=O)(=O)N(Cc3ccccc3)c3ccccc3)c2)CC(C)(C)N1 | ? | · | ? | -7 | · | -110*
C[C@@H]1CCCCO[C@H](CN(C)Cc2ccc(Cl)c(Cl)c2)[C@H](C)CN([C@@H](C)CO)C(=O)c2cc(NC(=O)Nc3ccc(F)cc3)ccc2O1 | 9.2µM* | · | 5.8µM* | -4 | · | ?
Cc1ccc2[nH]c(=O)c(CN(Cc3ccco3)C(=O)c3cccs3)cc2c1 | · | -6% | · | · | -36% | ·
CC(=O)N1CC[n+]2c(-c3ccc(Cl)cc3)csc21 | 26µM* | 3% | 23µM* | -5 | -3% | -2
COc1cc2c(cc1NC(=O)c1cc(-c3ccccn3)nc3ccccc13)oc1ccccc12 | 21µM* | -13% | 21µM* | -4 | -1% | 13
Cc1ccccc1-c1n[nH]c(=S)n1/N=C/C=C/c1ccco1 | ? | -18% | 18µM* | 4 | 2.5µM* | 14
O=C(Nc1ncnc2sc3c(c12)CCCCC3)c1ccc(F)cc1 | ? | 13µM* | ? | -1 | 7.1µM* | 0
CCOC(=O)c1cc(C)n(CC2CCC(C(=O)Nc3ccc(C)c(F)c3)CC2)c1C (configuration not stated) | ? | · | -27% | -5 | · | ·
COc1ccc(C(=O)Nc2cc(OC)c(Cl)cc2OC)cc1 | -22% | -1% | ? | -1 | 61% | -8
COc1ccc(CNc2nc(SCc3ccccc3Cl)nc3ccccc23)cc1 | ? | · | 16µM* | -2 | · | ·
Cc1nn(C)c(C)c1CNCc1ccc(N2CCOCC2)nc1 | · | · | · | 10 | · | ·
CC(C)Cn1nc(C(=O)NCc2ccc(C(=O)O)cc2)c2ccccc2c1=O | · | · | · | -14 | · | ·
C[C@@H]1CN([C@H](C)CO)C(=O)c2cc(NC(=O)Nc3ccc(F)cc3)ccc2O[C@@H](C)CCCCO[C@H]1CN(C)S(=O)(=O)c1ccc(Cl)cc1 | 26µM* | · | ? | -10 | · | ·
O=C(Nc1nonc1-c1ccc(Cl)cc1)c1ccc(Cl)cc1 | · | · | · | -8 | · | ·
CCOC(=O)n1c(=O)n(Cc2ccccc2C)c2ccccc21 | -28% | -7% | ? | -1 | 29% | -4
